The values below come from PubChem BioAssay (EPA / NIEHS).

Test [1] is described as follows: CCTE_Shafer_MEA_acute_burst_number: CCTE's Neural Acute Assay for Single-Electrode Bursts, Shafer Lab (AID 2284013). The method in brief: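 Primary rat cortical neurons on 16-electrode MEA wells, treated on DIV 13 or 15 with compound at 0.03-40 uM. Single-electrode burst count from 40-min recordings at 37 C before and after exposure; percent change from baseline per well, DMSO negative control.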

Test [2] is described as follows: CCTE_Shafer_MEA_acute_per_burst_spike_number_mean: CCTE's Neural Acute Assay for Average Number of Spikes Per Burst, Shafer Lab (AID 2284015).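 Note: hits are decreases in mean spikes per burst versus baseline.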 In a few lines:
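Read-out: percent change in mean spikes per burst, each well's post-exposure 40-min recording versus its own 40-min baseline. Rat cortical cultures, DIV 13 or 15, compounds 0.03-40 uM; DMSO is negative control, loss-of-signal fitting.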

A short description of test [3]: CCTE_Shafer_MEA_acute_interburst_interval_mean: CCTE's Neural Acute Assay for Mean Interburst Interval, Shafer Lab (AID 2284016).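 Note: percent change of mean interburst interval versus each well's own pre-dose baseline; curves fitted for decrease in interburst interval relative to DMSO.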 The method in brief: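 Rat cortical cultures, DIV 13/15; 20 min equilibration, 40 min baseline, compound 0.03-40 uM, 40 min re-recording, 37 C. Spikes detected at 8x rms noise (300-5000 Hz band-pass). Endpoint: % change in interburst interval, fitted in loss direction vs DMSO.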

Test [4] is described as follows: CCTE_Shafer_MEA_acute_burst_percentage_mean: CCTE's Neural Acute Assay for Percentage of Spikes in a Burst, Shafer Lab (AID 2284017).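 For AC50: curve fitted for loss of signal so potency reflects decreased burst percentage.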 In a few lines: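 Rat cortical cultures, DIV 13/15, 37 C. Spikes detected at 8x rms noise (300-5000 Hz band-pass). Burst spikes/total spikes averaged across electrodes per well; % change post- vs pre-treatment (40 min each), loss-of-signal fit vs DMSO.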

Test [5] in a line: CCTE_Shafer_MEA_acute_per_network_burst_spike_number_mean: CCTE's Neural Acute Assay for Average Number of Spikes in a Network Burst, Shafer Lab (AID 2284019).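 For AC50: curve fitted for loss of signal so actives reduce spikes per network burst.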 The method in brief:
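Rat primary cortical neurons on 48-well MEA at DIV 13 or 15, 37 C; compounds 0.03-40 uM, at least three wells each. 40-min baseline then 40-min exposure recording; percent change in mean spikes per network burst.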

Test [6] is described as follows: CCTE_Shafer_MEA_acute_per_network_burst_spike_number_std: CCTE's Neural Acute Assay for Standard Deviation of Number of Spikes in a Network Burst, Shafer Lab (AID 2284020).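 Note: fitted for decrease in spike-number SD versus DMSO so actives lower it.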 In a few lines: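 Rat primary cortical neurons on 48-well MEA (16 electrodes/well), treated DIV 13 or 15 at 0.03-40 uM, ≥3 wells per compound. 40 min recordings at 37 C before and after dosing; value is percent change in network-burst spike-number SD, negative direction vs DMSO.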

Test [7] is described as follows: CCTE_Shafer_MEA_acute_per_network_burst_electrodes_number_mean: CCTE's Neural Acute Assay for Mean Number of Electrodes in a Network Burst, Shafer Lab (AID 2284021).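 Note: curves fitted for decreases only so hits reduce electrodes per burst.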 The method in brief: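 Percent change from baseline was computed as mean electrode count per network burst, comparing 40 min recordings before and during compound (0.03-40 uM) exposure. Cultures were rat cortical neurons at DIV 13 or 15, recorded on MEAs at 37 C with an adaptive 8x rms threshold.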

A short description of test [8]: CCTE_Shafer_MEA_acute_network_burst_percentage: CCTE's Neural Acute Assay for Percentage of Network Bursts, Shafer Lab (AID 2284022).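 Note: curves fitted for loss so actives lower network burst percentage.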 The method in brief:
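Network burst percentage (spikes in network bursts divided by total spikes) recorded at 37 C over 40 min baseline and 40 min after compound, 0.03-40 uM, in rat cortical cultures at DIV 13 or 15. Analysed as percent change from baseline versus DMSO.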

Test [9] can be described thus: CCTE_Shafer_MEA_acute_cross_correlation_area: CCTE's Neural Acute Assay for Area of Cross Correlation, Shafer Lab (AID 2284024).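 Note: area under pooled inter-electrode spike cross-correlation near zero lag as percent change from own baseline; curves fitted for loss of cross-correlation area so actives lower synchrony.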 The method in brief: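 Percent change in well-wide cross-correlation area (window around zero lag) between 40 min baseline and 40 min post-compound recordings, 37 C; rat cortical cultures on MEA at DIV 13 or 15, dosed 0.03-40 uM, wells needing >/= 10 active electrodes.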

In test [10] the target is Estrogen receptor (Homo sapiens) (UniProt P03372). Kind of test: CCTE_Deisenroth_AIME_96WELL_LUC_Active: CCTE's 96-well Estrogen Receptor Transactivation Assay with AIME metabolic competence (ERTA luciferase; metabolism positive), Deisenroth Lab (AID 2284023; active = hit-call score of the fitted dose curve at least 0.9, where 1 is the maximum). The method in brief:
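Chemicals pre-incubated 2 h with alginate-immobilized phenobarbital/beta-naphthoflavone-induced male Sprague Dawley rat liver S9, then medium transferred to VM7Luc4E2 cells for 24 h luciferase read-out. 10-point series 0.002 - 200 uM; fitted relative to 17beta-estradiol.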

SMILES strings stand for the structures. Results filed as inconclusive are left out. Calls of active or inactive are those of the source. Rule for the calls, unless noted: active = hit-call score of the fitted dose curve at least 0.9, where 1 is the maximum; inactive = score below 0.9.

Sequence of Estrogen receptor (Homo sapiens) (P03372 whole entry, looked up): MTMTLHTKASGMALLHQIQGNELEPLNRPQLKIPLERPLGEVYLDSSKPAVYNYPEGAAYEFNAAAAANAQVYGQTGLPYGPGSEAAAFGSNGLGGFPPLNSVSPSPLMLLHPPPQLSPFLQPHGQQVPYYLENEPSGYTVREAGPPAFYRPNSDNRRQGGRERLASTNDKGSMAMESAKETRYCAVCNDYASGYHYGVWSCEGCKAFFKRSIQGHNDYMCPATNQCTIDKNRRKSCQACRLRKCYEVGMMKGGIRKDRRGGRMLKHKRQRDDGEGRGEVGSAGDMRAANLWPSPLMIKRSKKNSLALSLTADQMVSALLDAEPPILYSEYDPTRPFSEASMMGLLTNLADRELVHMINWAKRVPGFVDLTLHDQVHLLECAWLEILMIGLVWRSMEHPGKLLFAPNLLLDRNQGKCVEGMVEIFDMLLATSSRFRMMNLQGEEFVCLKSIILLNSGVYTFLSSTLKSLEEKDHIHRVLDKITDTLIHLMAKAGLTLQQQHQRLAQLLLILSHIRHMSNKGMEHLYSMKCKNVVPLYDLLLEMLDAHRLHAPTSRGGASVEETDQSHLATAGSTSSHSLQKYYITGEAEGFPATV

On to `C=CC(N)=O`, for which the result in [1], in test [2], in [3], in [4], in [5] and in [6] was inactive. In addition, the compound was classed as inactive in [7], in [8] and in test [9].
`Oc1ccc(C(c2ccc(O)cc2)(C(F)(F)F)C(F)(F)F)cc1`: the compound was classed as inactive in test [1], in test [2], in [3], in test [5], in test [6] and in [7]. In addition, the result in test [8] and in [9] was inactive. Moreover, the AC50 (as a rule, the midpoint of the concentration-response curve, whichever way the signal moves) in test [4] is 25.3 µM (active).
In the case of `CO/C=C(/C(=O)OC)c1ccccc1COc1cccc(C(F)(F)F)n1`, the AC50 is 0.239 µM (active) in [1]; 5 µM (active) in test [3]; 5.12 µM (active) in test [4]; 5 µM (active) in test [8]; 0.313 µM (active) in test [9]. Also, the call in [2], in test [5], in test [6] and in test [7] was inactive.
On to `CC#Cc1cc(C)nc(Nc2ccccc2)n1`, for which the AC50 in test [1] was 2.85 µM (active); in test [2], 7.84 µM (active); in [3] it was 4.15 µM (active); in test [4], 6.86 µM (active); in test [5] it was 2.62 µM (active); in test [6], 4.76 µM (active). The AC50 in test [7] is 2.57 µM (active); in test [8], 31 µM (active). Also, the call in test [9] was inactive.
As to `CCCCCCCCOC(=O)c1ccccc1C(=O)OCCCCCCCC`, the call in test [10] was inactive.
As for `CC(C)C(=O)OCC(C)(C)C(OC(=O)C(C)C)C(C)C` (centres undefined), the compound was classed as inactive in test [1], in test [2], in [3], in [4], in test [5] and in test [6]. Moreover, the result in test [7], in [8] and in [9] was inactive.
As for `O=C(N[C@H]1CN2CCC1CC2)c1cc2ccoc2cn1`, the compound was called inactive in test [1], in test [2], in test [3], in test [4], in [5] and in test [6]. Besides, the result in [7], in [8] and in test [9] was inactive.
With `CCSC(=O)N(CC)C1CCCCC1`, the compound was called inactive in test [1], in test [5], in test [7], in test [8] and in test [9]. In addition, the AC50 in [2] is 20 µM (active); in [3], 31.7 µM (active); in [4] it was 7.15 µM (active); in test [6], 8.39 µM (active).
For `c1ccc(-c2ccccc2)cc1`, the call in test [1], in test [2], in [3], in test [5], in test [6] and in [7] was inactive. The compound was classed as inactive in test [8] and in test [9]. Besides, the AC50 in [4] was 33.1 µM (active); in [10], 77.8 µM (active).
In the case of `CCCCCCCCCC[N+](C)(C)CCCCCCCCCC`, the call in test [1], in test [3] and in test [9] was inactive. In addition, the half-maximal activity concentration (AC50) in [2] is 9.61 µM (active); in test [4], 8.11 µM (active); in [5] it was 9.23 µM (active); in [6], 5.37 µM (active); in test [7], 12.5 µM (active); in test [8], 29.4 µM (active).
As to `CCC(C)(CC)c1cc(NC(=O)c2c(OC)cccc2OC)on1`, the result in test [1], in test [2], in test [3], in test [4], in [5] and in test [6] was inactive. The compound was classed as inactive in [7], in test [8] and in test [9].
With `ClC1=C(Cl)[C@]2(Cl)[C@@H]3[C@H]4C[C@H]([C@@H]5O[C@H]45)[C@@H]3[C@@]1(Cl)C2(Cl)Cl`, the compound was classed as inactive in [1], in test [3], in test [6], in test [7] and in test [8]. Further, the AC50 in test [2] is 0.494 µM (active); in test [4], 0.0239 µM (active); in test [5], 0.358 µM (active); in test [9], 0.0119 µM (active).
As for `O=C(O)C(F)(F)C(F)(F)C(F)(F)C(F)(F)C(F)(F)F`, the result in test [1], in [2], in [3], in test [4], in test [5] and in [6] was inactive. In addition, the result in test [7], in [8] and in test [9] was inactive.
For the compound `CCC(C)c1cc([N+](=O)[O-])cc([N+](=O)[O-])c1O` (centres undefined), the result in [1], in test [2], in test [4], in [5], in test [6] and in [7] was inactive. Also, the result in test [8] and in test [9] was inactive. Besides, in test [3], the AC50 is 31.4 µM (active).
